{"source": "PubChem BioAssay AID1259422", "about": "(The Scripps Research Institute Molecular Screening Center, 2018)", "note": "Values joined by “and” are separate entries in the source; they are usually repeats but may differ in a detail not shown here. Equal entries are not always repeated. Screen size: about 640,000 compounds; about 9,300 (1.5%) were called active. The entries come from a sample that favours actives as a whole. Values without a mark were called inactive. Rule as the data show it: active = inhibition above about 32%; inactive = the rest.", "data": [{"assay": "TEAD-YAP interaction inhibition, primary screen, TEAD-YAP interaction inhibitor project, luminescence, HEK-TIYL cells (AID 1259422);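 also: 0% = median of test compound wells and 100% = reference inhibitor wells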", "conditions": "TEAD-Gal4/YAP UAS-luciferase luminescence, at 9.12 µM, active compounds read high", "values": [{"compound": "N#C/C(=C\\c1ccc(N2CCOCC2)cc1)c1ccccn1", "inhibition": "90.2% (active)"}, {"compound": "O=C(c1ccco1)N1CCN(c2nccn3c(-c4cccc(O)c4)cnc23)CC1", "inhibition": "-3.76%"}, {"compound": "Cc1cnnn1-c1ccc(Nc2nccc(-c3cc(C#N)cc(N4CCOCC4)c3)n2)cc1", "inhibition": "1.73%"}, {"compound": "Cc1cc(NC(=O)COc2ccccc2Br)no1", "inhibition": "-74.2%"}, {"compound": "O=C1CCCN1CCCNc1nc(Nc2ccncn2)nc2c1ncn2-c1ccsc1", "inhibition": "50.5% (active)"}, {"compound": "CC(=O)Nc1ccc(Nc2cc(Nc3ccccn3)nc(N)n2)cc1", "inhibition": "-12.6%"}, {"compound": "CCOC(=O)C1(Cc2cccc(F)c2)CCN(CCO)CC1", "inhibition": "2.96%"}, {"compound": "O=C(Nc1ccc2c(c1)CN(C1CCOCC1)CC2)c1ccc(C(F)(F)F)cc1", "inhibition": "17.5%"}, {"compound": "O=c1c(/C=N/Nc2ccc(C(F)(F)F)cn2)c(Cl)nc2ccccn12", "inhibition": "52.1% (active)"}, {"compound": "COc1ccc(C2=N/C(=C\\c3cc(OC)c(OC)c(OC)c3)C(=O)O2)c(Cl)c1", "inhibition": "-1.56%"}, {"compound": "NC(=O)C(C(N)=O)C1OC(=O)C(Cl)=C1Cl", "note": "(stereo unspecified)", "inhibition": "0.04%"}, {"compound": "O=C(CN1C(=O)c2ccccc2S1(=O)=O)N1CCN(Cc2ccccc2)CC1", "inhibition": "-9.54%"}, {"compound": "Cc1ccc(OCC(=O)Nc2ccc(-c3nc4cc(C(C)C)ccc4o3)cc2)cc1", "inhibition": "20.8%"}, {"compound": "CCOc1ccc(NC(=O)c2ccc(F)c(S(=O)(=O)NCCc3ccccc3)c2)cc1", "inhibition": "20.5%"}, {"compound": "CN(c1ncnc2c1nc1n2CCCCC1)C1CCCCC1", "inhibition": "-48%"}, {"compound": "COc1ccc(CCn2c(SCC(=O)Nc3ccc(C)c(C)c3)nc3ccccc3c2=O)cc1OC", "inhibition": "8.03%"}, {"compound": "Cc1ccc(Nc2nnc(-c3cc4ccc(O)cc4oc3=O)s2)cc1", "inhibition": "8.37%"}, {"compound": "O=C(NC1CCCCC1)c1ccc(Cn2c(=S)[nH]c3cc4c(cc3c2=O)OCO4)cc1", "inhibition": "-6.89%"}, {"compound": "Cc1occc1C(=O)Nc1cccc(F)c1", "inhibition": "-4.37%"}, {"compound": "CC(=O)N(Cc1cccnc1)Cc1cc2cc(C)c(C)cc2nc1Cl", "inhibition": "6.62%"}, {"compound": "CSCCOC(=O)c1[nH]c2c(c1C)C(=O)CC(c1cccs1)C2", "note": "(stereo unspecified)", "inhibition": "45.5% (active)"}, {"compound": "CCOC(=O)N/N=C/c1ccc(OS(=O)(=O)c2ccc(C)cc2)c(OC)c1", "inhibition": "3.61%"}, {"compound": "Cc1ccc(C2CC(=O)C3=C(C2)Nc2ccccc2N(C(=O)C(F)(F)F)C3c2cccc(Br)c2)cc1", "note": "(stereo unspecified)", "inhibition": "7.36%"}, {"compound": "Cc1ccc(CCNC(=O)CCCNS(=O)(=O)c2ccc3c(c2)CCC(=O)N3)cc1", "inhibition": "1.68%"}, {"compound": "CCOc1ccc(C2N(c3cccc(Cl)c3)C(=O)C3CCCN32)cc1OC", "note": "(stereo unspecified)", "inhibition": "0.7%"}, {"compound": "CCc1cc2c(=O)c(-c3ccc4c(c3)OCCCO4)coc2cc1OC", "inhibition": "-34.2%"}, {"compound": "Cc1cccnc1NC(=S)NC(=O)c1cc2ccccc2o1", "inhibition": "-26.1%"}, {"compound": "COc1cc(CN2CCN(c3ccccc3OC)CC2)cc(OC)c1", "inhibition": "4.91%"}, {"compound": "CS(=O)(=O)c1cccc(S(=O)(=O)N2CCCc3ccccc32)c1", "inhibition": "3.88%"}, {"compound": "c1cncc(Nc2nc(NCc3nc4ccccc4[nH]3)c3ncn(-c4ccsc4)c3n2)c1", "inhibition": "84.1% (active)"}, {"compound": "Cc1ncn(-c2ccc(Nc3nccc(N4CCc5[nH]ncc5C4)n3)cc2)n1", "inhibition": "49.9% (active)"}, {"compound": "CC[n+]1c(/C=C/c2ccc(N(C)C)cc2)oc2ccccc21", "inhibition": "1.32%"}, {"compound": "O=C(Nc1cccc2ccccc12)c1nc2c(nnn2Cc2ccc(F)cc2)c(=O)[nH]1", "inhibition": "-2.87%"}, {"compound": "O=C(CSc1nc2ccccc2c(=O)n1-c1ccc(C(=O)N2CCOCC2)cc1)NCc1ccccc1Cl", "inhibition": "5.25%"}, {"compound": "COCCOC(=O)C1=C(C)NC2=C(C(=O)CC(c3cccs3)C2)C1c1ccc(C)s1", "note": "(stereo unspecified)", "inhibition": "16% and 7.86%"}, {"compound": "O=C(Nc1sc2c(c1C(=O)O)CCCC2)c1cc2ccccc2o1", "inhibition": "50.1% (active)"}, {"compound": "CC(=O)Nc1cccc(C(=O)N/N=C/c2c(O)ccc3ccccc23)c1", "inhibition": "14.8%"}, {"compound": "CCOC(=O)c1cnc2c(Cl)c(Cl)ccc2c1NCCN(C)C", "inhibition": "-5.54%"}, {"compound": "CC12C=CC3(O1)C(C(=O)N(CC1CCCO1)C3C(=O)NC1CCCCC1)C2C(=O)Nc1ccc(Cl)c(Cl)c1", "note": "(stereo unspecified)", "inhibition": "2.66%"}, {"compound": "CC(=O)c1ccc(OCc2cc(C(=O)NCc3cccc(-n4cccn4)c3)no2)cc1", "inhibition": "-59.7%"}, {"compound": "Cc1nc2c3ccccc3n3c(CCCC(=O)NCc4cccnc4)nnc3n2n1", "inhibition": "-0.28%"}, {"compound": "Cc1ccc2oc(-c3ccc(C)c(N)c3)nc2c1", "inhibition": "53.6% (active)"}, {"compound": "Cc1ccc2nc(-c3ccc(NC(=O)CSc4n[nH]c(N)n4)cc3)sc2c1", "inhibition": "48.5% (active)"}, {"compound": "COc1cc(OC)cc(C(=O)Nc2cc(C(=O)Nc3ccc(OC)c(OC)c3)ccc2N2CC3CC(C2)c2cccc(=O)n2C3)c1", "note": "(stereo unspecified)", "inhibition": "-0.12%"}, {"compound": "CCCCCNC(=O)c1cc(C)nc2ccccc12", "inhibition": "2.15%"}, {"compound": "CCN1CCN(c2ncc(C(=O)Nc3ccc(OC)c(Cl)c3)c3ccccc23)CC1", "inhibition": "-15.1%"}]}]}
